# In all, about 66,000 compounds went through this assay and about 960 (1.5%) showed an effect of 50% or more. What follows is part of a selection rich in strong results, with near analogues and random picks from the rest.
# Tested on: Trypanosoma brucei
# Test: Trypanosoma brucei 72 hour study
# Type: functional, organism-based
# Parameters: scale not given: in the data most compounds retested in dose-response had high values
compound,measurement,setting,value
Cn1cc(CN2CCc3onc(C(=O)N4CCCC4)c3C2)cn1.O=C(O)C(F)(F)F,Percent Effect,"30.3 µM, […]",-19.54%
O=C(c1cscn1)N1C[C@H]2CCC[C@@]2(COCc2ccccn2)C1,Percent Effect,"30.3 µM, […]",-7.729%
CN1CCN(CC(NCc2ccc(F)c(F)c2)c2ccccc2)CC1 (stereo not given),Percent Effect,"30 µM, 30.03 µM",-11.08%
Cc1ccc(CNC(CN2CCN(C)CC2)c2ccccc2)cc1 (stereo not given),Percent Effect,"30 µM, 30.03 µM",0.9317%
Cc1ccc(CNC(CN2CCN(C)CC2)c2ccccc2)cc1C (stereo not given),Percent Effect,"30 µM, 30.03 µM",57.4%
Cc1cccc(CNC(CN2CCN(C)CC2)c2ccccc2)c1 (stereo not given),Percent Effect,"30 µM, 30.03 µM",38.01%
CN1CCN(CC(NCc2cccc(O)c2)c2ccccc2)CC1 (stereo not given),Percent Effect,"30 µM, 30.03 µM",100.4%
COc1cccc(CNC(CN2CCN(C)CC2)c2ccccc2)c1 (stereo not given),Percent Effect,"30 µM, 30.03 µM",-23.58%
Cc1noc(C)c1CNCC1Cn2nncc2CO1.O=C(O)C(F)(F)F (stereo not given),Percent Effect,"30.3 µM, […]",-105.3%
COCC1CN(C(=O)CS(C)(=O)=O)Cc2ncn(CC3CC3)c21 (stereo not given),Percent Effect,"30.3 µM, […]",-30.37%
C1CCN(CCO[C@@H]2CC[C@H]3[C@H]2OCCN3CC2CCOCC2)C1.O=C(O)C(F)(F)F.O=C(O)C(F)(F)F,Percent Effect,"30 µM, 30.03 µM",-27.36%
Cc1ncsc1-c1nnc(C2CCN(Cc3ccccc3F)CC2)o1,Percent Effect,"30.3 µM, […]",-22.5%
CNCc1ccc([C@@H]2CN(C(C)=O)C[C@H]2C(=O)N(C)C)cc1.Cl,Percent Effect,"30.3 µM, […]",-5.387%
CN(C)CCN1CCC2(CCN(C(=O)c3ccncc3)CC2)C1=O.O=C(O)C(F)(F)F.O=C(O)C(F)(F)F,Percent Effect,"30.3 µM, […]",-21.17%
CN1CCOCC12CCN(Cc1ccoc1)CC2.O=C(O)C(F)(F)F.O=C(O)C(F)(F)F,Percent Effect,"30.3 µM, […]",-44.43%
Cn1cc(-c2c(C#N)c(N)nc3c2CCc2[nH]ccc2-3)cn1,Percent Effect,"30.3 µM, […]",27.56%
COc1ncc(-c2c(C#N)c(N)nc3c2CCc2[nH]ccc2-3)cn1,Percent Effect,"30.3 µM, […]",-6.46%
Cc1n[nH]c(C)c1-c1c(C#N)c(N)nc2c1CCc1[nH]ccc1-2,Percent Effect,"30.3 µM, […]",52.57%
CC(C)CN1C[C@H]2C[C@H](C(=O)N3CCCC3)[C@@H](C1)O2.O=C(O)C(F)(F)F,Percent Effect,"30.3 µM, […]",-50.57%
COc1cccc(-c2ncc3c(n2)N(C)CCN(CCN(C)C)C3=O)c1,Percent Effect,"30.3 µM, […]",19.59%
CCc1ccc(-c2ncc3c(n2)N(C)CCN(CCN(C)C)C3=O)cc1,Percent Effect,"30.3 µM, […]",100.5%
CN(C)CCN1CCN(C)c2nc(-c3ccccc3)ncc2C1=O,Percent Effect,"30.3 µM, […]",17.36%
Cl.O=C(O)[C@@H]1CCCN1c1nccc(Nc2ccccc2)n1,Percent Effect,"30.3 µM, […]",-31.15%
same,Percent Effect,"10 mM, 10 mM as filed; unlikely as a test dose",-16.56%
Cc1cc(F)ccc1-n1cc(O)c(C(=O)NCC2(O)CCC2)n1,Percent Effect,"30 µM, 30.03 µM",-18.18%
O=C(Cn1nnn(-c2cccs2)c1=O)N(CC1CCOC1)C1CC1 (stereo not given),Percent Effect,"30 µM, 30.03 µM",-28.27%
O=C(Cn1nnn(-c2cccs2)c1=O)NCC1CCOC1 (stereo not given),Percent Effect,"30 µM, 30.03 µM",53.07%
CCN(CC1CCOC1)C(=O)Cn1nnn(-c2cccs2)c1=O (stereo not given),Percent Effect,"30 µM, 30.03 µM",-61.65%
CC(Cn1cccn1)NCc1csc(COc2ccc(F)cc2)n1 (stereo not given),Percent Effect,"30.3 µM, […]",4.13%
c1ccc(OCc2nc(CNCCn3cccn3)cs2)cc1,Percent Effect,"30.3 µM, […]",-9.773%
c1ccc(Cc2nc(CNCCn3cccn3)cs2)cc1,Percent Effect,"30.3 µM, […]",100.2%
CC(Cn1cccn1)NCc1csc(COc2ccccc2)n1 (stereo not given),Percent Effect,"30.3 µM, […]",63.51%
c1ccc(-c2nc(CNCCn3cccn3)cs2)cc1,Percent Effect,"30 µM, 30.03 µM",-63.26%
CC(Cn1cccn1)NCc1csc(Cc2ccccc2)n1 (stereo not given),Percent Effect,"30.3 µM, […]",32.28%
Clc1ccc(Cc2nc(CNCCn3cccn3)cs2)cc1,Percent Effect,"30.3 µM, […]",19.22%
Cc1cnn(CCCNCc2csc(COc3ccccc3)n2)c1,Percent Effect,"30.3 µM, […]",10.81%
Cc1cnn(CCNCc2csc(COc3ccccc3)n2)c1,Percent Effect,"30.3 µM, […]",54.15%
CCS(=O)(=O)N1C[C@H]2C[C@H](C(=O)N(C)C)[C@@H](C1)O2,Percent Effect,"30 µM, 30.03 µM",9.915%
O=C(NCC(=O)N1CCN(c2ccccc2)CC1)c1sccc1C1CC1,Percent Effect,"30 µM, 30.03 µM",8.848%
CCC(=O)N1CCN(CCn2cccn2)c2ncccc2C1.O=C(O)C(F)(F)F,Percent Effect,"30.3 µM, […]",-68.7%
N#Cc1ccc(C(=O)N2CC[C@H]3[C@H]2CCN3CC2CC2)cc1.O=C(O)C(F)(F)F,Percent Effect,"30.3 µM, […]",-8.518%
Cc1ccccc1-c1cncc(C2CCN(S(=O)(=O)N(C)C)CC2)n1,Percent Effect,"30.3 µM, […]",23.75%
CCC(=O)N1CCCN(Cc2cc(F)cc(Br)c2)CC1,Percent Effect,"30 µM, 30.03 µM",-27.39%
CN1C[C@H]2CC[C@@H]1CN(C(=O)COCc1nc3cc(F)ccc3[nH]1)C2,Percent Effect,"30 µM, 30.03 µM",-9.559%
CC(C)(C)n1ncc2c1CCCC2NCc1ccsc1 (stereo not given),Percent Effect,"30 µM, 30.03 µM",-15.69%
O=C(NCc1cnc2n1CCN(Cc1nccs1)CC2)C1CCC1.O=C(O)C(F)(F)F,Percent Effect,"30.3 µM, […]",-21.25%
COCC(=O)N1CCC2(CC1)CN(CC1CC1)c1ccc(F)cc12,Percent Effect,"30.3 µM, […]",19.77%
CCc1nccn1CCNC1CCN(c2nc3ccc(Cl)cc3s2)CC1,Percent Effect,"30.3 µM, […]",100.4%
CCS(=O)(=O)CCNC1CCN(c2nc3ccc(Cl)cc3s2)CC1,Percent Effect,"30.3 µM, […]",67.3%
CCCc1cc(NCCCC2CCOC2)n2nccc2n1 (stereo not given),Percent Effect,"30.3 µM, […]",14.64%
Cc1csc2c(N3CCC(NCCc4ccnn4C)CC3)ncnc12,Percent Effect,"30 µM, 30.03 µM",-26.9%
Cc1csc2c(N3CCC(NCCCC4CCOC4)CC3)ncnc12 (stereo not given),Percent Effect,"30 µM, 30.03 µM",-28.35%
Clc1ccc2nc(N3CCC(NCCCC4CCOC4)CC3)sc2c1 (stereo not given),Percent Effect,"30.3 µM, […]",69.37%
CCCc1cc(CNC2CCN(c3nc4ccccc4s3)CC2)on1,Percent Effect,"30 µM, 30.03 µM",-8.839%
Cc1n[nH]c(SCCNC2CCN(c3nc4ccccc4s3)CC2)n1,Percent Effect,"30 µM, 30.03 µM",-5.585%
Cn1ccnc1SCCNC1CCN(c2nc3ccccc3s2)CC1,Percent Effect,"30 µM, 30.03 µM",-14.43%
Cc1nc(NC(=O)c2c(-n3cnnn3)sc(C)c2C)sc1C,Percent Effect,"30 µM, 30.03 µM",-45.39%
O=C(O)C(F)(F)F.O=C(O)C(F)(F)F.c1cncc(OCc2noc3c2CN(Cc2ccco2)CC3)c1,Percent Effect,"30 µM, 30.03 µM",-42.06%
Cc1noc(C)c1CN1CCn2cc(CN3CCCCC3)nc2C1.O=C(O)C(F)(F)F,Percent Effect,"30.3 µM, […]",-9.044%
CCN1CCN(C(=O)c2cc(-c3cccn3C)n[nH]2)[C@H]2CS(=O)(=O)C[C@H]21,Percent Effect,"30 µM, 30.03 µM",-16.48%
CC(C)N1CC[C@H]2[C@H](C[C@@H](Cn3cncn3)N2c2nccs2)C1.O=C(O)C(F)(F)F.O=C(O)C(F)(F)F,Percent Effect,"30.3 µM, […]",-43.04%
COc1cccc(CN(Cc2ncc[nH]2)Cc2ccco2)c1.O=C(O)CC(O)(CC(=O)O)C(=O)O,Percent Effect,"30.3 µM, […]",-10.96%
Cc1ccc([C@]2(O)CC[C@H]3CN(Cc4cc(C)c(O)c(C)c4)C[C@H]32)nc1.O=C(O)CC(O)(CC(=O)O)C(=O)O,Percent Effect,"30.3 µM, […]",27.71%
Cc1ccc([C@]2(O)CC[C@H]3CN(Cc4ccc(Cl)cc4Cl)C[C@H]32)nc1,Percent Effect,"30.3 µM, […]",-1.046%
CSc1ccc(CN2C[C@@H]3CC[C@@](O)(c4ccc(C)cn4)[C@@H]3C2)cc1,Percent Effect,"30.3 µM, […]",79.51%
CN1CC2(CCCN(Cc3nnc(-c4ccccc4)o3)CC2)OC1=O (stereo not given),Percent Effect,"30 µM, 30.03 µM",-20.69%
COCCNC(=O)c1nnn(Cc2ccccc2)c1OC,Percent Effect,"30.3 µM, […]",3.67%
CCN(CC)C(=O)c1nnn(Cc2ccccc2)c1OC,Percent Effect,"30 µM, 30.03 µM",61.55%
CCNC(=O)c1nnn(Cc2ccccc2)c1OC,Percent Effect,"30 µM, 30.03 µM",40.11%
CCc1nnc(SC2CCCN(c3cccc(F)c3)C2=O)n1C (stereo not given),Percent Effect,"30 µM, 30.03 µM",-37.32%
CCOCC1CN(CCN(C)C)Cc2cnn(CC3CCCC3)c21.O=C(O)C(F)(F)F.O=C(O)C(F)(F)F (stereo not given),Percent Effect,"30 µM, 30.03 µM",-10.76%
Cc1ccc(C(=O)N2CC[C@@H](N(C)C)[C@@H]2Cc2cnn(C)c2)cn1.O=C(O)C(F)(F)F.O=C(O)C(F)(F)F,Percent Effect,"30.3 µM, […]",-478.3%
CC(=O)c1ccc(N2CCCC(CO)(CCOc3ccccc3)C2)nc1 (stereo not given),Percent Effect,"30 µM, 30.03 µM",71.93%
CC(=O)c1ccc(N2CCCC(CO)(Cc3ccccc3C)C2)nc1 (stereo not given),Percent Effect,"30 µM, 30.03 µM",-6.304%
Nc1nccc(N2CCCC(CO)(CCOc3ccccc3)C2)n1 (stereo not given),Percent Effect,"30 µM, 30.03 µM",82.96%
CC(=O)c1ccc(N2CCCC(CO)(CCc3ccccc3)C2)nc1 (stereo not given),Percent Effect,"30 µM, 30.03 µM",50.39%
CC(=O)c1ccc(N2CCCC(CO)(Cc3ccccc3F)C2)nc1 (stereo not given),Percent Effect,"30 µM, 30.03 µM",-24.14%
N#Cc1ccc(N2CCCC(CO)(CCOc3ccccc3)C2)nc1 (stereo not given),Percent Effect,"30 µM, 30.03 µM",-38.44%
N#Cc1cccc(N2CCCC(CO)(CCOc3ccccc3)C2)n1 (stereo not given),Percent Effect,"30 µM, 30.03 µM",-42.71%
CC(=O)c1ccc(N2CCC(CO)(CCOc3ccccc3)CC2)nc1,Percent Effect,"30 µM, 30.03 µM",16.6%
OCC1(CCOc2ccccc2)CCCN(c2ccc(Cl)cn2)C1 (stereo not given),Percent Effect,"30 µM, 30.03 µM",-34.7%
O=C(O)C(F)(F)F.O=C1CCCN1Cc1ncn2c1CN(C(=O)N1CCCC1)CCC2,Percent Effect,"30.3 µM, […]",-52.13%
Cc1occc1C(=O)N1CCC2(CCCN(c3ncc(F)cn3)C2)C1.O=C(O)C(F)(F)F (stereo not given),Percent Effect,"30.3 µM, […]",-25.24%
O=C(NCCCNc1ccc(C(F)(F)F)cn1)c1ccc2c(c1)OCO2,Percent Effect,10 µM,-42.23%
Cc1ncc2c(n1)CN(c1ncnc3[nH]ccc13)CC2,Percent Effect,"30 µM, 30.03 µM",-13.69%
CC(C)Cc1ncc2c(n1)CN(c1nccc(NC(C)C)n1)C2,Percent Effect,"30 µM, 30.03 µM",89.54%
CCN1C(=O)CC[C@]12CC[C@@H](NC(=O)c1ccncc1F)CC2.O=C(O)C(F)(F)F,Percent Effect,"30.3 µM, […]",5.821%
CC(C)c1n[nH]c(C2CN(C(=O)Cn3ccccc3=O)CCO2)n1 (stereo not given),Percent Effect,"30.3 µM, […]",9.582%
Cc1nc(CN2CCCC3(CCN(c4cnn(C)c4)C3=O)C2)cs1.O=C(O)C(F)(F)F (stereo not given),Percent Effect,"30.3 µM, […]",-9.884%
Cc1cc(CN2CCC(CNS(=O)(=O)c3ccc(C)s3)CC2)c(C)o1,Percent Effect,"30.3 µM, […]",-7.383%
COc1cc(CCC(=O)N2CCC(c3cc4nccnc4[nH]3)CC2)on1,Percent Effect,"30.3 µM, […]",60.69%
CNC(=O)c1ccc(CN(C)C(=O)Nc2nnc(C(C)C)s2)cc1,Percent Effect,"30 µM, 30.03 µM",1.168%
Cc1noc(CNC(=O)NCCOc2ccc(Cl)cc2)n1,Percent Effect,"30 µM, 30.03 µM",-8.016%
O=C(O)C(F)(F)F.O=C(O)C(F)(F)F.O=C(O)C(F)(F)F.O=C(O)c1c(-c2cncnc2)ncc2c1CCN(Cc1cccnc1)C2,Percent Effect,"30.3 µM, […]",-22.43%
CCc1ccc(C2NCCc3cc4c(cc32)OCCO4)cc1 (stereo not given),Percent Effect,"30.3 µM, […]",67.24%

# Source: ChEMBL document CHEMBL3988442, “University of Dundee, Small-Polar-MMV Screening Library” (2021)
